# In the library only some 8.5% were active in any assay of this set; here they are far more common.
# Sfp PPTase inh – qHTS Assay for Inhibitors of Bacillus subtilis Sfp phosphopantetheinyl transferase (PPTase). 3.5% of 310,000 active. Potency, µM, inactives show largest response in the series, negative = inhibition, usual class: inhibitors. AID 1490, 2009. 4'-phosphopantetheinyl transferase ffp (Bacillus subtilis), Q9F4F7. Biochemical Sfp PPTase activity, qHTS; active = well fitted curve in the direction sought with a large enough effect; inconclusive = small, poorly fitted or top-dose-only effect, or another doubt; inactive = no such curve, though single readings can be large; an effect the other way counts as inactive or inconclusive;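 also: the enzyme is Sfp with the accession as filed and its product quenches rhodamine fluorescence; potency is read from the fitted curve at half-maximal effect; 0% = enzyme reaction without inhibitor and -100% = no enzyme wells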
#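 Step 1, compound plus 15 nM Sfp-PPTase, 15 min, room temperature. Step 2, add rhodamine-CoA (5 uM) and BHQ-2-YbbR (12.5 uM). Step 3, read 525/598 nm fluorescence at 0 and 30 min.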
# Coupling enz – qHTS Assay for Inhibitors of Fructose-1,6-bisphosphate Aldolase from Giardia Lamblia: Coupling assay counterscreen. AID 2472, 2010. coupling enzyme system counterscreen, AmpLite Red fluorescence. activity change, negative = inhibition, % at 58.2 µM, hits read low. 0.67% of 290,000 active; in the data active = activity change below about -30%
#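 Compounds tested against the coupling enzymes alone at 57.5 uM final; readout was AmpLite Red fluorescence (525/598 nm) after 20 min at RT.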
# JMJD2E inh – qHTS Assay for Inhibitors of Human Jumonji Domain Containing 2E (JMJD2E); Potency, µM (series often up to 57.1 µM), for inactives: at the top dose activity change, negative = inhibition, most hits filed as inhibitors; 1.6% of 230,000 active; AID 2147, 2009; JMJD2E catalytic domain, FDH-coupled NADH fluorescence (FDH is formaldehyde dehydrogenase); Lysine-specific demethylase 4E (Homo sapiens), B2RXH2;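 also: potency is read from the fitted curve at half-maximal effect; 0% = wells with enzyme and -100% = buffer wells without enzyme; nearly all actives have a fitted effect of over 50% in size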
# Target sequence (B2RXH2 1-337 limits assumed): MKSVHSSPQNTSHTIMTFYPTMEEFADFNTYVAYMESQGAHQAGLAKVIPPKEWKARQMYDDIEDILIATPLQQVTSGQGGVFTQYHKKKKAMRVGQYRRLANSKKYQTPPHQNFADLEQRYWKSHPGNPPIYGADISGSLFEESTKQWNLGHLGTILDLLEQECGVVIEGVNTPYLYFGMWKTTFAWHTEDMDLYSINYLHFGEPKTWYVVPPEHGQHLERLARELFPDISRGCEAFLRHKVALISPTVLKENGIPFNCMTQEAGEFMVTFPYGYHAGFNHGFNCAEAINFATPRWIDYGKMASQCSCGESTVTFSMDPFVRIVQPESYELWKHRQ
# ALDH1A1 block – qHTS Assay for Inhibitors of Aldehyde Dehydrogenase 1 (ALDH1A1); AID 1030, 2008; Potency, µM (titrated, usually from 75.3 µM), without a hit: at the highest dose activity, negative = inhibition, most hits filed as inhibitors; Purified ALDH1A1, NADH fluorescence, propionaldehyde substrate; 7.3% of 220,000 active; Aldehyde dehydrogenase 1A1 (Homo sapiens), P00352;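 also: potency is read from the fitted curve at half-maximal effect; plate controls were no enzyme wells and a reference inhibitor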
# GoLoco inh red – qHTS Assay for Inhibitors of RGS12 GoLoco Motif Activity (Red Fluorophore); Guanine nucleotide-binding protein G(i) subunit alpha-1 (Homo sapiens), P63096; Gai1:RGS12 GoLoco peptide FP, rhodamine, 10 min; Potency, µM (titrated, usually from 61.6 µM), for inactives: at the top dose activity, negative = inhibition, actives largely listed as inhibitors; 0.44% of 230,000 active; active = well fitted inhibition curve with a large enough effect, not every such curve was filed as active; inactive = no such curve, though single readings can be large or run the other way; also: potency is read from the fitted curve at half-maximal effect; nearly all actives have a fitted effect of over 30% in size
# NPSR antag – qHTS Assay for Antagonists of the Neuropeptide S Receptor: cAMP Signal Transduction; Q6W5P4; CHO-NPSR cells, cAMP TR-FRET, antagonist mode; Potency, µM (series often up to 38.3 µM), inactives show at the top dose activity change, negative = inhibition, usual class: inhibitors; 1% of 220,000 active; active = well fitted curve in the direction sought with a large enough effect; inconclusive = small, poorly fitted or top-dose-only effect, or another doubt; inactive = no such curve, though single readings can be large; an effect the other way counts as inactive or inconclusive; also: potency is read from the fitted curve at half-maximal effect; nearly all actives have a fitted effect of over 50% in size
# Target sequence (Q6W5P4 whole entry, looked up): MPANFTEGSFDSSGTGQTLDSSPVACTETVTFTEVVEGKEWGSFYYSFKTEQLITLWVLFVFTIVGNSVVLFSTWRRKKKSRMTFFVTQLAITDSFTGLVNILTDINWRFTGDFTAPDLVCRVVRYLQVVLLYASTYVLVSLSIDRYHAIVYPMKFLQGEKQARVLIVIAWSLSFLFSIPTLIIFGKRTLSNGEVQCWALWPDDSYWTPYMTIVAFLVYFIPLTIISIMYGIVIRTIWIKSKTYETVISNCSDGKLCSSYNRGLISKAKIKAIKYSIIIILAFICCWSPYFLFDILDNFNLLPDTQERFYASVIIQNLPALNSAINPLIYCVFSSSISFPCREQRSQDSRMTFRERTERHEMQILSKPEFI
# Numbers without * were called inactive; ? = inconclusive; . = not tested or not shown; ! = repeats disagree; [ ] = dose if it differs, or a comment. Unless noted, calls follow the shape of the dose curve; as a rule, active = well fitted inhibition curve with a large enough effect (not every such curve was filed as active); inconclusive = small, poorly fitted or top-dose-only effect, or another doubt; inactive = no such curve, though single readings can be large or run the other way. Unless noted, % is scaled to controls: 0 for no effect and ±100 for the full control effect.
SMILES,Sfp PPTase inh,Coupling enz,JMJD2E inh,ALDH1A1 block,GoLoco inh red,NPSR antag
Cn1nnnc1SCC(=O)c1ccco1,?,1,-2%,40µM*,-11%,-12%[46.1 µM]
O=C(CCN1C(=O)C2CCCCC2C1=O)Nc1cc(F)ccc1F (stereo unspecified),15%,4,.,.,.,.
CCCOc1ccc(N2C(=O)CC(N3CCN(C(=O)c4ccco4)CC3)C2=O)cc1 (stereo unspecified),15%,3,-2%,?,-2%,1%[46.1 µM]
Cc1ccc(-c2c(C#N)c(N)nc3c2CCCCCC3)o1,3%,1,?,-14%,-4%,-5%[46.1 µM]
Cc1ccc(C2CC(=O)Oc3ccc(O)cc32)cc1 (stereo unspecified),?,-2,.,32µM*,-1%[88.7 µM],.
OC(CNCC1CCCO1)Cn1c2ccc(Cl)cc2c2cc(Cl)ccc21 (stereo unspecified),50µM*,0,-22%,?,10%,?
N=c1c2c(ncn1Cc1ccco1)Oc1ccc3ccccc3c1C2c1ccccc1 (stereo unspecified),22µM*,-1,6%,-5%,-1%,?
COc1ccc(C(=O)C2CCCN(C(=O)c3cc(C(C)C)no3)C2)cc1F (stereo unspecified),5%,1,0%,1.6µM*,4%,19%
COC(=O)c1ccccc1NC(=O)CSCC(=O)Nc1ccc(F)cc1,18%,3,-9%,-7%,-1%,-11%[46.1 µM]
O=C(Nc1ccccn1)C1CCN(S(=O)(=O)c2cccc3nonc23)CC1,19%,-2,-1%,28µM*,2%,21%[46.1 µM]
CC(=O)c1nnn(-c2cccc([N+](=O)[O-])c2)c1C,8%,-38*,0%,-7%,2%,37%
COc1cc(NC(=O)C(=O)NCCN2CCNCC2)c(OC)cc1Cl,15%,1,-4%,?,5%,19%
Cc1ccc(-c2cc(C(=O)NCCN3CCOCC3)c3ccccc3n2)o1,-20%,0,.,.,.,.
Cc1ccc(/C=C/C(=O)N2CCc3ccccc32)o1,28µM*,-3,-10%,?,-4%,-16%
COc1ccccc1C(=O)NNC(=S)NC(=O)c1sc2ccccc2c1Cl,13%,5,4%,-11%,1%,-15%
Cc1ccc(-c2nnn(CC(=O)N(c3ccc4c(c3)OCCO4)C(C(=O)NCC3CCCO3)c3ccc(F)cc3)n2)o1 (stereo unspecified),20%,-12,1%,12%,8%,-11%
O=C(Nc1ccc(-c2csc(Nc3cccc(C(F)(F)F)c3)n2)cc1)c1cc([N+](=O)[O-])cc(C(F)(F)F)c1,25%,0,2%,.,-6%,10µM*
CCOC(=O)CSc1nn(C)c(=S)s1,-1%,1,-8%,?,-3%,-3%[46.1 µM]
CCN(CC(=O)Nc1ccc2c(c1)OCCO2)CC(=O)Nc1ccc2c(c1)OCO2,-6%,0,5%,10µM*,-8%,2%
COc1ccc(-n2c(-c3ccc(Cl)cc3)c[nH]c2=S)cc1,56µM*,4,.,.,.,.
O=C(Nc1cccc(F)c1)N1CC2(CCN(C(=O)c3ccco3)CC2)C1,-13%,3,.,11µM*,26%,.
O=C(O)c1ccc(NC(CSCc2ccccc2F)C(=O)O)c([N+](=O)[O-])c1 (stereo unspecified),-3%,15,-4%,7.9µM*,6%,10%
CCn1cc(C(=O)NCc2ccco2)c(=O)c2cc(S(=O)(=O)N3CCCC3)ccc21,-5%,1,-10%,25µM*,2%,-26%
Cc1cc(N2CCN(C(=O)c3ccco3)CC2)c2ccccc2n1,22%,1,8%,.,10%,-7%
Cn1cc(CN2CCC(C(=O)Nc3ccc(Oc4ccccc4F)cc3)CC2)cn1,7%,.,.,.,.,.
SMILES,Sfp PPTase inh,Coupling enz,JMJD2E inh,ALDH1A1 block,GoLoco inh red,NPSR antag
CC1(C)Cc2c(c(N3CCOCC3)nc3sc(C(N)=O)c(N)c23)CO1,14µM*,-30*,?,.,-2%,-17%
Cc1cc2cc(CNC(=O)c3ccc(Br)o3)ccc2n1C,28µM*,-24,-23%,.,-36%,-18%
Cc1[nH]c2ccccc2c1C(C#N)(C#N)C1C(=O)c2ccccc2C1=O,?,-36*,?,.,-7%,1%
CCOc1ccc(Cl)cc1/C=N/NC(=O)CNC(=O)c1ccccc1,17%,-38*,?,6%,8%,-11%
O=C(CNC(=O)c1ccncc1)N/N=C/c1cc(Br)ccc1O,20%,3,-2%,1%,3%,14%
CC1(C)Oc2ccc(C(=O)NN)cc2NC1=O,-7%,0,34%,1.6µM*,10%,14%
CCSc1nc2cc(OC)c(OC)cc2c(=O)n1CC,4%,3,0%,8.9µM*,9%,1%[46.1 µM]
O=C(OCn1ncc(Br)c(Br)c1=O)c1ccc(F)cc1,50µM*,-1,2%,0.089µM*,-4%,2.5µM*
Cc1cccc(-c2nc3c(c(SCC(=O)N4CCOCC4)n2)COC(C)(C)C3)c1,4%,.,.,.,.,.
COc1ccccc1CCNC(=O)CCSc1nc(-c2ccco2)cc(C(F)(F)F)n1,56µM*,1,6%,-11%,21%,?
Cc1cccc(C2=N/C(=C\c3cccs3)C(=O)O2)c1,12%,4,-6%,?,14%,-16%
COc1ccc(CC(C)Nc2cccc(SC)c2)cc1 (stereo unspecified),-32%,-3,.,.,.,.
CCOC(=O)C1=C(C)N=C2SC(C)C(=O)N2C1c1cccc(F)c1 (stereo unspecified),16%,-1,-3%,-13%,8%,-19%[46.1 µM]
Cc1ccccc1S(=O)(=O)Cc1ccc(C(=O)NCc2cccnc2)o1,0%,-5,-23%,14µM*,-23%,7%[46.1 µM]

# Screening results deposited in PubChem BioAssay by National Center for Advancing Translational Sciences (NCATS).
